# Measurements taken from ChEMBL document CHEMBL3433997, “St. Jude Leishmania screening dataset” (2016).
# Biological target: Solute carrier family 2, facilitated glucose transporter member 1 (Homo sapiens) (UniProt P11166)
# Assay: ST_JUDE_LEISH: Cytotoxicity at 2uM final concentration against transgenic Leishmania Mexicana promastigotes LmGLUT1 that are glucose transport deficient and complemented with the human glucose transporter GLUT1. Activity is measured by DNA content using SYBR green in vitro
# Type: functional
# Sequence of Solute carrier family 2, facilitated glucose transporter member 1 (Homo sapiens) (P11166 whole entry): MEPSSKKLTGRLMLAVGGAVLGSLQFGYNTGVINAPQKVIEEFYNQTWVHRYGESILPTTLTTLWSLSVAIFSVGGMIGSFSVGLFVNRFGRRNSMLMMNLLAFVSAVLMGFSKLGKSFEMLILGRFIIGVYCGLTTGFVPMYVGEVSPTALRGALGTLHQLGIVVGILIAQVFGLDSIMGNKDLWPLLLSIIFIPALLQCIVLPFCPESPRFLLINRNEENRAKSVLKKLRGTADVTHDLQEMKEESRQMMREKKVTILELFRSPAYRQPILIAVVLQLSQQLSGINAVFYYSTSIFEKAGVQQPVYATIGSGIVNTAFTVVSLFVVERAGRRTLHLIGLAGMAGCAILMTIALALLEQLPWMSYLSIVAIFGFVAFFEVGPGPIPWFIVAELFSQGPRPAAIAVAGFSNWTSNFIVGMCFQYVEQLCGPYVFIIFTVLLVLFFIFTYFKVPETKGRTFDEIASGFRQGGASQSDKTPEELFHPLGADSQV
row,Compound,inhibition [%]
1,COc1cc(C(=O)NCCCN2CCN(c3cc(Cl)ccc3OC)CC2)ccc1-c1nc2cc(Cl)c(Cl)cc2[nH]1,6.79
2,CCC(=O)Nc1ccc(C(O)CN2CCC3(C=Cc4ccccc4O3)CC2)cc1 (stereo not given),3.61
3,CN1CCC(NCc2cccc(-c3cnc(NCc4ccccc4)nc3)c2)CC1,0.74
4,O=C(Nc1ccc(-c2nc3ccccc3[nH]2)cc1)c1ccc(-c2cccc([N+](=O)[O-])c2)o1,-1.84
5,Cc1cc(C)n2nc(C(=O)Nc3cc(C(F)(F)F)ccc3N3CCOCC3)nc2n1,3
6,CCN1CCN(c2cc(C)c3cc(NC(=O)c4cccc(C(F)(F)F)c4)ccc3n2)CC1,3.14
7,Clc1ccc(C2CCN(CCCOc3ccc4c(c3)CCNCC4)CC2)cc1,56.8
8,N#CCCN1CCN(Cc2cccc(-c3ccc(-c4nc5cc(F)ccc5[nH]4)cc3)c2)CC1,4.34
9,COc1cc2c(cc1CCNCCCCNCCc1cc3c(cc1OC)CCCC3)CCCC2,99.4
10,COc1ccc(-c2ccc(NC(=O)c3ccc(C#N)cc3)cc2)cc1CNC(C)C,4.24
11,COc1ccc2nccc([C@H](O)CN3CCC(NCc4ccc5c(c4C)OCCO5)CC3)c2n1,41
12,COc1ccc2c(c1)ncn2-c1cc(OCc2ccncc2Br)c(C(N)=O)s1,1.09
13,CC(=O)Nc1ccc(OCCCCN(Cc2ccccc2C(F)(F)F)c2ccc(C#N)c(C(F)(F)F)c2)cc1,1.93
14,COc1ccc2ccc(F)c(CC(=O)N3CCOC(CNCc4cccc(-c5ccsc5)n4)C3)c2n1 (stereo not given),6.96
15,S=C(NN=Cc1ccccn1)NC1CC2C=CC1C2 (stereo not given),10
16,CC(C)c1ccc(Nc2nc(NCCc3c[nH]cn3)nc(NCc3ccccc3)n2)cc1,1.58
17,CC(=O)Nc1cccc(C(=O)Nc2cccc(-c3cccc(-c4nc5cc(F)ccc5[nH]4)c3)c2)c1,3.73
18,CCN(CCCNc1nc(=S)[nH]c2cc(OC)c(OC)cc12)c1ccccc1,-0.4
19,COC(=O)C(=O)c1c(-c2ccccc2)c(-c2ccc(OC)c(OC)c2)c2c3cc(OC)c(OC)cc3ccn12,13.2
20,COc1cccc(CNC[C@@H](O)[C@H](Cc2ccccc2)NC(=O)c2cc3c4c(c2)c(C(C)C)cn4CCS(=O)(=O)N3C)c1,8.36

row,Compound,inhibition [%]
1,CN1CCN(Cc2ccc(-c3ccc4c(Nc5cc(O)c(Cl)cc5F)ccnc4c3)o2)CC1,7.47
2,O=C(Nc1cccc(-c2ccc(-c3nc4cc(F)ccc4[nH]3)cc2)c1)Nc1ccc(Cl)c(Cl)c1,5.5
3,O=C(Nc1ccc(-c2ccccc2)cc1)Nc1cccc(Cn2ncc(N3CCCNCC3)c(Cl)c2=O)c1,1.74
4,O=C(CC1SC(N2N=C(c3cccs3)CC2c2ccccc2)=NC1=O)Nc1ccc(Cl)cc1 (stereo not given),1.98
5,CN1CCCN(Cc2cccc(-c3ccc(NC(=O)c4cccc(C#N)c4)cc3)c2)CC1,28.9
6,CC(C)(CNCc1ccc(C(F)(F)F)cc1)c1nc(-c2ccnc(N)n2)c(-c2ccc(Cl)c(O)c2)[nH]1,1.5
7,COc1ccc(C2C(C(=O)Nc3cc(OC)c(OC)c(OC)c3)c3cc(OC)c(OC)cc3C(=O)N2C)cc1 (stereo not given),1.9
8,CC(C)CNC(=O)c1cncc(-c2cccc(CNC3Cc4ccccc4C3)c2)c1,10.7
9,CCCCCCN1CCCN(Cc2ccc(C(=O)Nc3ccc(C)c(F)c3)cc2)CC1,11.8
10,CN1CCN(c2ccnc3cc4c(cc23)N(C(=O)Nc2ccc(-c3ccncc3)c3ccccc23)CC4)CC1,3.02
11,O=C(/C=C/c1ccc(Cl)c(Cl)c1)NCCCCCN1CCC(c2c[nH]c3cc(O)ccc23)CC1,9.77
12,CN(CCCNCc1ccc2ccccc2c1)CCCNCc1ccc2ccccc2c1,12.4
13,CN1C(=C2SC(=Nc3ccc4ncccc4c3)N(Cc3ccccc3)C2=O)Sc2ccc(Cl)cc21,1.22
14,CCCCCN1CCC(NS(=O)(=O)c2cccc(C(=O)Nc3ccc(C(F)(F)F)cc3)c2)C1 (stereo not given),1.64
15,OC(CN(Cc1ccccc1)Cc1ccccc1)Cn1c2ccc(Cl)cc2c2cc(Cl)ccc21 (stereo not given),-0.34
16,O=C(Nc1ccc(-c2cccc(-c3nc4ccccc4[nH]3)c2)cc1)Nc1ccc2c(c1)OCO2,1.87
17,COCC(=O)N(Cc1ccccc1-c1cccc(CNCc2ccc3c(c2)OCO3)c1)C1CCN(Cc2ccccc2)CC1,0.4
18,CCNc1cc(C)nc(Nc2ccc(C)cc2)n1,25.8
19,OCCNc1nc(Nc2ccc(Cl)cc2)nc2ccccc12,6.17
20,CCN(CC(C)O)C(=O)c1ccc(-c2cccc(-c3nc4cccc(C)c4[nH]3)c2)cc1 (stereo not given),0.34

# Biological target: Hexose transporter 1 (Plasmodium falciparum) (UniProt O97467)
# Assay: ST_JUDE_LEISH: Cytotoxicity at 2uM final concentration against transgenic Leishmania Mexicana promastigotes LmPfHT that are glucose transport deficient and complemented with the Plasmodium falciparum hexose transporter. Activity is measured by DNA content using SYBR green in vitro
# Type: functional
row,Compound,inhibition [%]
1,COc1cc(C(=O)NCCCN2CCN(c3cc(Cl)ccc3OC)CC2)ccc1-c1nc2cc(Cl)c(Cl)cc2[nH]1,6.15
2,CCC(=O)Nc1ccc(C(O)CN2CCC3(C=Cc4ccccc4O3)CC2)cc1 (stereo not given),2.65
3,CN1CCC(NCc2cccc(-c3cnc(NCc4ccccc4)nc3)c2)CC1,2.79
4,O=C(Nc1ccc(-c2nc3ccccc3[nH]2)cc1)c1ccc(-c2cccc([N+](=O)[O-])c2)o1,-0.42
5,Cc1cc(C)n2nc(C(=O)Nc3cc(C(F)(F)F)ccc3N3CCOCC3)nc2n1,2.82
6,CCN1CCN(c2cc(C)c3cc(NC(=O)c4cccc(C(F)(F)F)c4)ccc3n2)CC1,3.29
7,Clc1ccc(C2CCN(CCCOc3ccc4c(c3)CCNCC4)CC2)cc1,40.9
8,N#CCCN1CCN(Cc2cccc(-c3ccc(-c4nc5cc(F)ccc5[nH]4)cc3)c2)CC1,0.68
9,COc1cc2c(cc1CCNCCCCNCCc1cc3c(cc1OC)CCCC3)CCCC2,98.4
10,COc1ccc(-c2ccc(NC(=O)c3ccc(C#N)cc3)cc2)cc1CNC(C)C,3.24
11,COc1ccc2nccc([C@H](O)CN3CCC(NCc4ccc5c(c4C)OCCO5)CC3)c2n1,59.7
12,COc1ccc2c(c1)ncn2-c1cc(OCc2ccncc2Br)c(C(N)=O)s1,1.34
13,CC(=O)Nc1ccc(OCCCCN(Cc2ccccc2C(F)(F)F)c2ccc(C#N)c(C(F)(F)F)c2)cc1,6.69
14,COc1ccc2ccc(F)c(CC(=O)N3CCOC(CNCc4cccc(-c5ccsc5)n4)C3)c2n1 (stereo not given),6.66
15,S=C(NN=Cc1ccccn1)NC1CC2C=CC1C2 (stereo not given),13.6
16,CC(C)c1ccc(Nc2nc(NCCc3c[nH]cn3)nc(NCc3ccccc3)n2)cc1,1.6
17,CC(=O)Nc1cccc(C(=O)Nc2cccc(-c3cccc(-c4nc5cc(F)ccc5[nH]4)c3)c2)c1,3.51
18,CCN(CCCNc1nc(=S)[nH]c2cc(OC)c(OC)cc12)c1ccccc1,-1.25
19,COC(=O)C(=O)c1c(-c2ccccc2)c(-c2ccc(OC)c(OC)c2)c2c3cc(OC)c(OC)cc3ccn12,10.2
20,COc1cccc(CNC[C@@H](O)[C@H](Cc2ccccc2)NC(=O)c2cc3c4c(c2)c(C(C)C)cn4CCS(=O)(=O)N3C)c1,8.07

row,Compound,inhibition [%]
1,CN1CCN(Cc2ccc(-c3ccc4c(Nc5cc(O)c(Cl)cc5F)ccnc4c3)o2)CC1,4.6
2,O=C(Nc1cccc(-c2ccc(-c3nc4cc(F)ccc4[nH]3)cc2)c1)Nc1ccc(Cl)c(Cl)c1,2.93
3,O=C(Nc1ccc(-c2ccccc2)cc1)Nc1cccc(Cn2ncc(N3CCCNCC3)c(Cl)c2=O)c1,0.84
4,O=C(CC1SC(N2N=C(c3cccs3)CC2c2ccccc2)=NC1=O)Nc1ccc(Cl)cc1 (stereo not given),2.91
5,CN1CCCN(Cc2cccc(-c3ccc(NC(=O)c4cccc(C#N)c4)cc3)c2)CC1,12.9
6,CC(C)(CNCc1ccc(C(F)(F)F)cc1)c1nc(-c2ccnc(N)n2)c(-c2ccc(Cl)c(O)c2)[nH]1,0.51
7,COc1ccc(C2C(C(=O)Nc3cc(OC)c(OC)c(OC)c3)c3cc(OC)c(OC)cc3C(=O)N2C)cc1 (stereo not given),1.7
8,CC(C)CNC(=O)c1cncc(-c2cccc(CNC3Cc4ccccc4C3)c2)c1,6.1
9,CCCCCCN1CCCN(Cc2ccc(C(=O)Nc3ccc(C)c(F)c3)cc2)CC1,7.68
10,CN1CCN(c2ccnc3cc4c(cc23)N(C(=O)Nc2ccc(-c3ccncc3)c3ccccc23)CC4)CC1,2.26
11,O=C(/C=C/c1ccc(Cl)c(Cl)c1)NCCCCCN1CCC(c2c[nH]c3cc(O)ccc23)CC1,8.43
12,CN(CCCNCc1ccc2ccccc2c1)CCCNCc1ccc2ccccc2c1,13.7
13,CN1C(=C2SC(=Nc3ccc4ncccc4c3)N(Cc3ccccc3)C2=O)Sc2ccc(Cl)cc21,2.08
14,CCCCCN1CCC(NS(=O)(=O)c2cccc(C(=O)Nc3ccc(C(F)(F)F)cc3)c2)C1 (stereo not given),1.94
15,OC(CN(Cc1ccccc1)Cc1ccccc1)Cn1c2ccc(Cl)cc2c2cc(Cl)ccc21 (stereo not given),0.27
16,O=C(Nc1ccc(-c2cccc(-c3nc4ccccc4[nH]3)c2)cc1)Nc1ccc2c(c1)OCO2,2.62
17,COCC(=O)N(Cc1ccccc1-c1cccc(CNCc2ccc3c(c2)OCO3)c1)C1CCN(Cc2ccccc2)CC1,1.22
18,CCNc1cc(C)nc(Nc2ccc(C)cc2)n1,7.92
19,OCCNc1nc(Nc2ccc(Cl)cc2)nc2ccccc12,4.56
20,CCN(CC(C)O)C(=O)c1ccc(-c2cccc(-c3nc4cccc(C)c4[nH]3)c2)cc1 (stereo not given),1.63
